This is an account of results in publication PMC7862700, “An all-to-all approach to the identification of sequence-specific readers for epigenetic DNA modifications on cytosine”.

Holding throughout (assay): DAPPL (digital affinity profiling via proximity ligation, sequencing); 10 mM Tris-HCl pH 7.5, 50 mM NaCl, 1 mM DTT, 4% glycerol, room temperature, 30 min; GST-TFs on glutathione beads, 16-mer random dsDNA library, 0.1% formaldehyde crosslink after washing; high values mean tight binding
Common to all, as to conditions: protein: recombinant; tags: N-terminal GST; dsDNA, one strand shown

One experiment deals with T1, FLI1 (Homo sapiens, UniProt Q01543 1-452).
T1 sequence: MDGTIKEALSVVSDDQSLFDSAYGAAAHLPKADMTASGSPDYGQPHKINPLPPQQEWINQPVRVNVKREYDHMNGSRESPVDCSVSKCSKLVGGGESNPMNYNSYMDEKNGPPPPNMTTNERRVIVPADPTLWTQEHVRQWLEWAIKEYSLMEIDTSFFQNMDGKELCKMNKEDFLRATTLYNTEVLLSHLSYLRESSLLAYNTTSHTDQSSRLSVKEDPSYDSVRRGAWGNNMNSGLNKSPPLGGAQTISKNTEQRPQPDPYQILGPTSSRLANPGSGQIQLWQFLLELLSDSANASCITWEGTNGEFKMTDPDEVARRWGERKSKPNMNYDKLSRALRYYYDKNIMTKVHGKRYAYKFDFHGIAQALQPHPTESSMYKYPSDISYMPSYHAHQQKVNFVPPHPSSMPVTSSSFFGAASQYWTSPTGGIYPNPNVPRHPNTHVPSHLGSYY
The procedure, abridged: (§1)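 After expression in yeast as GST fusions, human transcription factors were bound to glutathione beads, DNA-barcoded and mixed with a tag-only sample. The pools were incubated with 200 nmole of a 16-mer random double-stranded DNA library in Tris/NaCl/DTT/glycerol buffer (30 min, room temperature), washed and crosslinked with 0.1% formaldehyde. Proximity ligation with BsaI/T4 ligase ran for 1 h at 37 °C, before PCR amplification and sequencing on an Illumina NextSeq500. Binding signal is a hexamer's read frequency for a factor divided by its frequency for the tag-only sample.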

For another experiment, the target named is T2, ELK1 (Homo sapiens, UniProt P19419 1-428).
T2 sequence: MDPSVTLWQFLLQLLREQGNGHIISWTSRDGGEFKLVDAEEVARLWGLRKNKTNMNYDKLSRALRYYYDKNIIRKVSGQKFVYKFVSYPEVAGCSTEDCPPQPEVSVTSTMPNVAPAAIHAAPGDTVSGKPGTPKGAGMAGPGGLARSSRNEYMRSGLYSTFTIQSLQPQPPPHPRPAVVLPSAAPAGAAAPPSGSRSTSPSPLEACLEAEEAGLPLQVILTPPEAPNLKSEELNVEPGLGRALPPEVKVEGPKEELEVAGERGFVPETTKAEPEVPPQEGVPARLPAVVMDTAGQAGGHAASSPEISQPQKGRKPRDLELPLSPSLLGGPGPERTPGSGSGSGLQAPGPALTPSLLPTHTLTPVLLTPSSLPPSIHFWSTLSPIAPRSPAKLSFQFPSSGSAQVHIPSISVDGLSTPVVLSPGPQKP
The procedure, abridged:
as §1

The next experiment has as its target T3, GABPA (Homo sapiens, UniProt Q06546 1-454).
T3 sequence: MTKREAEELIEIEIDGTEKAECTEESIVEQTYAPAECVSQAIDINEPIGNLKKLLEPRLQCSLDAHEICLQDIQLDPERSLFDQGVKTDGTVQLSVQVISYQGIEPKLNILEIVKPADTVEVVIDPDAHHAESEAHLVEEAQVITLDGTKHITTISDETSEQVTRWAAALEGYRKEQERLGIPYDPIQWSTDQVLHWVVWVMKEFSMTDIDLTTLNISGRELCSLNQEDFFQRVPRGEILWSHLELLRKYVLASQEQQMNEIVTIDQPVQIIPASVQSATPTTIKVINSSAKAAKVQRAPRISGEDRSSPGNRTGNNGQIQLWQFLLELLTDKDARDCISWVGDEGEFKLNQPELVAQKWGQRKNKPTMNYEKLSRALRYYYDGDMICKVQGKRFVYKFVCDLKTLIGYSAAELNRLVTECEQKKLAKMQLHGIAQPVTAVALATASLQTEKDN
The procedure, abridged: as §1

Another experiment concerns the target T4, ERG (Homo sapiens, UniProt P11308 1-479).
T4 sequence: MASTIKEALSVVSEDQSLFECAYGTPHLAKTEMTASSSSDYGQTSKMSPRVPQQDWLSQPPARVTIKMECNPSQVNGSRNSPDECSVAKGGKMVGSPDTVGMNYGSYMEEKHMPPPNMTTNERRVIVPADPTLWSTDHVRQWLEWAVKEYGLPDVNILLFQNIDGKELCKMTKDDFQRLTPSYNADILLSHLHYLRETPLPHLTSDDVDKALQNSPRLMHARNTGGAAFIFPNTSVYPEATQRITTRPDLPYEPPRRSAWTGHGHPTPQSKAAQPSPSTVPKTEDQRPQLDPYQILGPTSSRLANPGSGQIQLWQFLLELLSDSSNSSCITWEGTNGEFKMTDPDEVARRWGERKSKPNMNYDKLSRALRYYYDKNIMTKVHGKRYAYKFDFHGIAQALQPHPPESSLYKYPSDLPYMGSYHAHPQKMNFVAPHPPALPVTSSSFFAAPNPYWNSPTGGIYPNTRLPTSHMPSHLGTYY
The method, boiled down: as §1

The next experiment concerns the target ELF1 (Homo sapiens, UniProt P32519 1-619). The method, boiled down:
as §1

The target of another experiment is T5, EHF (Homo sapiens, UniProt Q9NZC4 1-300).
T5 sequence: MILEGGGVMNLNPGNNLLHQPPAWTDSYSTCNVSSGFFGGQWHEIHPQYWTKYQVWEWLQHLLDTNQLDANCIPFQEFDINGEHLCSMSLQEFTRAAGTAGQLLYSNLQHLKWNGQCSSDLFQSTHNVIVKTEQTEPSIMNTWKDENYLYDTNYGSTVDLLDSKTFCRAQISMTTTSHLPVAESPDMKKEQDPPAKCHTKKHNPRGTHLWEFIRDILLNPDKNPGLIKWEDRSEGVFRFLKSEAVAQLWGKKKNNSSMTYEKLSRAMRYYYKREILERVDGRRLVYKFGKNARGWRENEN
The method, boiled down: as §1

For a further experiment, the target named is SPI1 (Homo sapiens, UniProt P17947 1-270). The method, boiled down:
as §1

For a further experiment, the target named is SPIB (Homo sapiens, UniProt Q01892 1-262). The procedure, abridged:
as §1

In a further experiment the target is T6, ELK3 (Homo sapiens, UniProt P41970 1-407).
T6 sequence: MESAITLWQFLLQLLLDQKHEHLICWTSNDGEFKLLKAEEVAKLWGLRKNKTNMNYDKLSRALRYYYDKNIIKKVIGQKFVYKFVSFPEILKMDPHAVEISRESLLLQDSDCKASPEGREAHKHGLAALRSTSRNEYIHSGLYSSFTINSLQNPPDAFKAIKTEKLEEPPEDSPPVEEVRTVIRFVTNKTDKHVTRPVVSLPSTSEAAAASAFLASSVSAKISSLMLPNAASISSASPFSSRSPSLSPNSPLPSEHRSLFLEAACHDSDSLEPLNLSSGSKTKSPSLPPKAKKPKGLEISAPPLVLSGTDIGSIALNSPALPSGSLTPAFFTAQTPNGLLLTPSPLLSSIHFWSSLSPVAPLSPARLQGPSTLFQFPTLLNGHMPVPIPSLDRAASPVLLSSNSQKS
The method, boiled down: as §1

Chain of SPIB (Q01892 whole entry): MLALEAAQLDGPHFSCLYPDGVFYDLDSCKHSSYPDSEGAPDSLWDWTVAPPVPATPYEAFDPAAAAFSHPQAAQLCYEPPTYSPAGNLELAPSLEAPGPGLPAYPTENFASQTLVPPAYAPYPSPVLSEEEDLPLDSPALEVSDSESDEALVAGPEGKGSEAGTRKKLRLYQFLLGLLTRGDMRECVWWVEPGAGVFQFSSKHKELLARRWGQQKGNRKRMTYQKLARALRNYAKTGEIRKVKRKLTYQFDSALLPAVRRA
Chain of ELF1 (P32519 whole entry): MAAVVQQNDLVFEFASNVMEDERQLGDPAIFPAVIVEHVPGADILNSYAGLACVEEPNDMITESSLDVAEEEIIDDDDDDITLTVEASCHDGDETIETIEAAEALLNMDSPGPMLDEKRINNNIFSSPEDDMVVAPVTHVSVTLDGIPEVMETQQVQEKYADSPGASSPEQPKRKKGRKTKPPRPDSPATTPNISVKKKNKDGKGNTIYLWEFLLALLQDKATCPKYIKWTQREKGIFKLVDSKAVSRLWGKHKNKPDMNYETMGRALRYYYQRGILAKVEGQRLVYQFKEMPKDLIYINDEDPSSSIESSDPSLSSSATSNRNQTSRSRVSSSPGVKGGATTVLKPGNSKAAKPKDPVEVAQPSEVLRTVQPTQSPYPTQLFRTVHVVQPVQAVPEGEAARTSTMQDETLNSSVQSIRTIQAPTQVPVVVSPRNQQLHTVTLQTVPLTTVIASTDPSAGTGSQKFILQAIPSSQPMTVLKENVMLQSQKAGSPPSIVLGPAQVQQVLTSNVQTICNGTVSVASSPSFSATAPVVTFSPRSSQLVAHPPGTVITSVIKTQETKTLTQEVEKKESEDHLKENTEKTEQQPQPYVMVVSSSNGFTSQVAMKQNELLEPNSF

As for GCTGCT, the binding signal in the experiment with FLI1 is 1.32 fold enrichment (6-mer frequency, TF over GST control); with ELK1, 1.24 fold enrichment (6-mer frequency, TF over GST control); in the experiment with GABPA it was 1.24 fold enrichment (6-mer frequency, TF over GST control); in the experiment with ERG, 1.29 fold enrichment (6-mer frequency, TF over GST control); with ELF1, 1.41 fold enrichment (6-mer frequency, TF over GST control); with EHF it was 1.34 fold enrichment (6-mer frequency, TF over GST control). In addition, the binding signal is 1.19 fold enrichment (6-mer frequency, TF over GST control) with SPI1; 1.29 fold enrichment (6-mer frequency, TF over GST control) with SPIB; 1.27 fold enrichment (6-mer frequency, TF over GST control) with ELK3.
For ATGTCA, the binding signal was 1.14 fold enrichment (6-mer frequency, TF over GST control) with FLI1; 1.1 fold enrichment (6-mer frequency, TF over GST control) with ELK1; 1.14 fold enrichment (6-mer frequency, TF over GST control) with GABPA; 1.17 fold enrichment (6-mer frequency, TF over GST control) in the experiment with ERG; 1.16 fold enrichment (6-mer frequency, TF over GST control) with ELF1; 1.15 fold enrichment (6-mer frequency, TF over GST control) in the experiment with EHF. The binding signal with SPI1 is 1.08 fold enrichment (6-mer frequency, TF over GST control); with SPIB, 1.19 fold enrichment (6-mer frequency, TF over GST control); in the experiment with ELK3, 1.02 fold enrichment (6-mer frequency, TF over GST control).
As for TATAGA, the binding signal with FLI1 is 1.02 fold enrichment (6-mer frequency, TF over GST control); with ELK1, 1.07 fold enrichment (6-mer frequency, TF over GST control); with GABPA, 1.12 fold enrichment (6-mer frequency, TF over GST control); with ERG, 1 fold enrichment (6-mer frequency, TF over GST control); with ELF1, 1.13 fold enrichment (6-mer frequency, TF over GST control); in the experiment with EHF, 1.07 fold enrichment (6-mer frequency, TF over GST control). Further, the binding signal with SPI1 is 1.13 fold enrichment (6-mer frequency, TF over GST control); with SPIB it was 1.07 fold enrichment (6-mer frequency, TF over GST control); with ELK3 it was 1.14 fold enrichment (6-mer frequency, TF over GST control).
For the sequence ATGTAC, the binding signal was 1.31 fold enrichment (6-mer frequency, TF over GST control) with FLI1; 1.31 fold enrichment (6-mer frequency, TF over GST control) with ELK1; 1.19 fold enrichment (6-mer frequency, TF over GST control) with GABPA; 1.11 fold enrichment (6-mer frequency, TF over GST control) with ERG; 1.27 fold enrichment (6-mer frequency, TF over GST control) with ELF1; 1.25 fold enrichment (6-mer frequency, TF over GST control) in the experiment with EHF. Moreover, the binding signal is 1.23 fold enrichment (6-mer frequency, TF over GST control) in the experiment with SPI1; 1.27 fold enrichment (6-mer frequency, TF over GST control) in the experiment with SPIB; 1.26 fold enrichment (6-mer frequency, TF over GST control) with ELK3.
As to TCCTCT, the binding signal is 1.58 fold enrichment (6-mer frequency, TF over GST control) with FLI1; 1.57 fold enrichment (6-mer frequency, TF over GST control) in the experiment with ELK1; 1.57 fold enrichment (6-mer frequency, TF over GST control) in the experiment with GABPA; 1.7 fold enrichment (6-mer frequency, TF over GST control) with ERG; 1.64 fold enrichment (6-mer frequency, TF over GST control) with ELF1; 1.7 fold enrichment (6-mer frequency, TF over GST control) with EHF. The binding signal is 2.95 fold enrichment (6-mer frequency, TF over GST control) with SPI1; 1.72 fold enrichment (6-mer frequency, TF over GST control) with SPIB; 1.6 fold enrichment (6-mer frequency, TF over GST control) in the experiment with ELK3.
Turning to TGTTTA, the binding signal with FLI1 is 1.2 fold enrichment (6-mer frequency, TF over GST control); in the experiment with ELK1, 1.09 fold enrichment (6-mer frequency, TF over GST control); in the experiment with GABPA it was 1.18 fold enrichment (6-mer frequency, TF over GST control); in the experiment with ERG, 1.17 fold enrichment (6-mer frequency, TF over GST control); in the experiment with ELF1, 1.13 fold enrichment (6-mer frequency, TF over GST control); with EHF, 1.19 fold enrichment (6-mer frequency, TF over GST control). The binding signal with SPI1 was 1.12 fold enrichment (6-mer frequency, TF over GST control); with SPIB it was 1.21 fold enrichment (6-mer frequency, TF over GST control); with ELK3, 1.2 fold enrichment (6-mer frequency, TF over GST control).
On to ACATTG, for which the binding signal in the experiment with FLI1 was 1.24 fold enrichment (6-mer frequency, TF over GST control); with ELK1, 1.11 fold enrichment (6-mer frequency, TF over GST control); in the experiment with GABPA it was 1.17 fold enrichment (6-mer frequency, TF over GST control); with ERG it was 1.07 fold enrichment (6-mer frequency, TF over GST control); in the experiment with ELF1 it was 1.13 fold enrichment (6-mer frequency, TF over GST control); with EHF it was 1.17 fold enrichment (6-mer frequency, TF over GST control). Moreover, the binding signal is 1.04 fold enrichment (6-mer frequency, TF over GST control) with SPI1; 1.16 fold enrichment (6-mer frequency, TF over GST control) in the experiment with SPIB; 1.11 fold enrichment (6-mer frequency, TF over GST control) in the experiment with ELK3.
